{"source": "PubChem BioAssay AID1159580", "about": "(chemical genetic matrix, 2015)", "test": "chemical genetic growth profiling, strain panel (AID 1159580);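 note: tested at 20 µM; growth read once vehicle control cultures reached saturation at 30 °C; 1 = growth at the plate median or of vehicle wells; lower values mean less growth of the strain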", "conditions": "growth OD", "note": "The campaign covered roughly 5,500 compounds. About 2,000 (36%) were called active. Another 18% or so got no clear call; they are omitted. The list shows a part of the results. Unmarked numbers belong to inactive results. Cut-off read from the data, not from the text of the source: active = normalized growth mostly below about 0.91 (no sharp cut-off); inconclusive = no clear call, values can overlap the other calls; inactive = mostly above about 0.92.", "data": [{"smiles": "CN1CCN(CCC=C2c3ccccc3Sc3ccc(S(=O)(=O)N(C)C)cc32)CC1", "values": [{"measurement": "normalized growth", "setting": "S. cerevisiae deletion strains, locus YJR043C, strain POL32, stronger effect = lower value", "value": 1.01}, {"measurement": "normalized growth", "setting": "S. cerevisiae deletion strains, locus YJR066W, strain TOR1, stronger effect = lower value", "value": 0.922}, {"measurement": "normalized growth", "setting": "S. cerevisiae deletion strains, locus YKL009W, strain mrt4, stronger effect = lower value", "value": 0.971}, {"measurement": "normalized growth", "setting": "S. cerevisiae deletion strains, locus YKL068W, stronger effect = lower value", "value": 1.01}, {"measurement": "normalized growth", "setting": "S. cerevisiae deletion strains, locus YKL085W, strain MDH1 (second series), stronger effect = lower value", "value": 1}, {"measurement": "normalized growth", "setting": "S. cerevisiae deletion strains, locus YKL085W, strain MDH1, stronger effect = lower value", "value": 1}, {"measurement": "normalized growth", "setting": "S. cerevisiae deletion strains, locus YKL160W, strain elf1, stronger effect = lower value", "value": 0.97}, {"measurement": "normalized growth", "setting": "S. cerevisiae deletion strains, locus YKL190W, strain CNB1, stronger effect = lower value", "value": 1.02}, {"measurement": "normalized growth", "setting": "S. cerevisiae deletion strains, locus YKR001C, strain vps1, stronger effect = lower value", "value": 0.916}, {"measurement": "normalized growth", "setting": "S. cerevisiae deletion strains, locus YKR026C, strain gcn3, stronger effect = lower value", "value": 1.01}, {"measurement": "normalized growth", "setting": "S. cerevisiae deletion strains, locus YKR091W, strain srl3, stronger effect = lower value", "value": 1.01}, {"measurement": "normalized growth", "setting": "S. cerevisiae deletion strains, locus YLL001W, strain dnm1, stronger effect = lower value", "value": 0.906}, {"measurement": "normalized growth", "setting": "S. cerevisiae deletion strains, locus YLL026W, stronger effect = lower value", "value": 1}, {"measurement": "normalized growth", "setting": "S. cerevisiae deletion strains, locus YLL041C, strain sdh2, stronger effect = lower value", "value": 0.992}, {"measurement": "normalized growth", "setting": "S. cerevisiae deletion strains, locus YLR027C, strain aat2, stronger effect = lower value", "value": 0.982}, {"measurement": "normalized growth", "setting": "S. cerevisiae deletion strains, locus YLR039C, strain RIC1, stronger effect = lower value", "value": 1.27}, {"measurement": "normalized growth", "setting": "S. cerevisiae deletion strains, locus YLR058C, strain SHM2, stronger effect = lower value", "value": 1.01}, {"measurement": "normalized growth", "setting": "S. cerevisiae deletion strains, locus YLR102C, strain apc9, stronger effect = lower value", "value": 0.964}, {"measurement": "normalized growth", "setting": "S. cerevisiae deletion strains, locus YLR113W, strain HOG1, stronger effect = lower value", "value": 0.983}, {"measurement": "normalized growth", "setting": "S. cerevisiae deletion strains, locus YLR221C, strain rsa3, stronger effect = lower value", "value": 0.979}, {"measurement": "normalized growth", "setting": "S. cerevisiae deletion strains, locus YLR258W, strain gsy2, stronger effect = lower value", "value": 0.991}, {"measurement": "normalized growth", "setting": "S. cerevisiae deletion strains, locus YLR262C, strain YPT6 (second series), stronger effect = lower value", "value": 1.11}, {"measurement": "normalized growth", "setting": "S. cerevisiae deletion strains, locus YLR262C, strain YPT6, stronger effect = lower value", "value": 1.31}, {"measurement": "normalized growth", "setting": "S. cerevisiae deletion strains, locus YLR268W, strain sec22, stronger effect = lower value", "value": "0.88 (active)"}, {"measurement": "normalized growth", "setting": "S. cerevisiae deletion strains, locus YLR320W, strain mms22, stronger effect = lower value", "value": 0.893}, {"measurement": "normalized growth", "setting": "S. cerevisiae deletion strains, locus YLR330W, strain CHS5, stronger effect = lower value", "value": 1}, {"measurement": "normalized growth", "setting": "S. cerevisiae deletion strains, locus YLR342W, strain FKS1 (second series), stronger effect = lower value", "value": 0.99}, {"measurement": "normalized growth", "setting": "S. cerevisiae deletion strains, locus YLR342W, strain FKS1, stronger effect = lower value", "value": 0.954}, {"measurement": "normalized growth", "setting": "S. cerevisiae deletion strains, locus YLR357W, strain rsc2, stronger effect = lower value", "value": 0.983}, {"measurement": "normalized growth", "setting": "S. cerevisiae deletion strains, locus YLR370C, strain arc18, stronger effect = lower value", "value": 0.964}, {"measurement": "normalized growth", "setting": "S. cerevisiae deletion strains, locus YLR371W, strain rom2, stronger effect = lower value", "value": 0.976}, {"measurement": "normalized growth", "setting": "S. cerevisiae deletion strains, locus YLR384C, strain iki3, stronger effect = lower value", "value": 1.02}, {"measurement": "normalized growth", "setting": "S. cerevisiae deletion strains, locus YLR418C, strain cdc73, stronger effect = lower value", "value": "0.764 (active)"}, {"measurement": "normalized growth", "setting": "S. cerevisiae deletion strains, locus YML016C, strain PPZ1, stronger effect = lower value", "value": 1}, {"measurement": "normalized growth", "setting": "S. cerevisiae deletion strains, locus YML032C, strain rad52, stronger effect = lower value", "value": "0.896 (active)"}, {"measurement": "normalized growth", "setting": "S. cerevisiae deletion strains, locus YML120C, strain ndi1, stronger effect = lower value", "value": 0.984}, {"measurement": "normalized growth", "setting": "S. cerevisiae deletion strains, locus YML124C, strain tub3, stronger effect = lower value", "value": 0.988}, {"measurement": "normalized growth", "setting": "S. cerevisiae deletion strains, locus YMR058W, strain fet3, stronger effect = lower value", "value": 0.954}, {"measurement": "normalized growth", "setting": "S. cerevisiae deletion strains, locus YMR078C, strain ctf18, stronger effect = lower value", "value": 0.983}, {"measurement": "normalized growth", "setting": "S. cerevisiae deletion strains, locus YMR125W, strain sto1, stronger effect = lower value", "value": 1}, {"measurement": "normalized growth", "setting": "S. cerevisiae deletion strains, locus YMR129W, stronger effect = lower value", "value": 1.03}, {"measurement": "normalized growth", "setting": "S. cerevisiae deletion strains, locus YMR205C, strain PFK2, stronger effect = lower value", "value": 0.96}, {"measurement": "normalized growth", "setting": "S. cerevisiae deletion strains, locus YMR223W, strain ubp8, stronger effect = lower value", "value": "0.899 (active)"}, {"measurement": "normalized growth", "setting": "S. cerevisiae deletion strains, locus YMR231W, strain pep5, stronger effect = lower value", "value": 1.02}, {"measurement": "normalized growth", "setting": "S. cerevisiae deletion strains, locus YMR263W, strain SAP30, stronger effect = lower value", "value": 1.02}, {"measurement": "normalized growth", "setting": "S. cerevisiae deletion strains, locus YMR307W, strain GAS1, stronger effect = lower value", "value": 1.07}, {"measurement": "normalized growth", "setting": "S. cerevisiae deletion strains, locus YNL067W, strain RPL9B, stronger effect = lower value", "value": 1.01}, {"measurement": "normalized growth", "setting": "S. cerevisiae deletion strains, locus YNL071W, strain lat1, stronger effect = lower value", "value": 0.978}, {"measurement": "normalized growth", "setting": "S. cerevisiae deletion strains, locus YNL183C, strain NPR1, stronger effect = lower value", "value": 0.946}, {"measurement": "normalized growth", "setting": "S. cerevisiae deletion strains, locus YNL209W, strain ssb2, stronger effect = lower value", "value": 0.972}, {"measurement": "normalized growth", "setting": "S. cerevisiae deletion strains, locus YNL233W, strain BNI4, stronger effect = lower value", "value": 1}, {"measurement": "normalized growth", "setting": "S. cerevisiae deletion strains, locus YNL248C, strain rpa49, stronger effect = lower value", "value": 0.942}, {"measurement": "normalized growth", "setting": "S. cerevisiae deletion strains, locus YNL250W, strain rad50, stronger effect = lower value", "value": 0.992}, {"measurement": "normalized growth", "setting": "S. cerevisiae deletion strains, locus YNL271C, strain bni1, stronger effect = lower value", "value": 0.986}, {"measurement": "normalized growth", "setting": "S. cerevisiae deletion strains, locus YNL298W, strain CLA4, stronger effect = lower value", "value": 0.977}, {"measurement": "normalized growth", "setting": "S. cerevisiae deletion strains, locus YNL307C, strain MCK1, stronger effect = lower value", "value": "0.791 (active)"}, {"measurement": "normalized growth", "setting": "S. cerevisiae deletion strains, locus YNL322C, strain KRE1 (second series), stronger effect = lower value", "value": 0.996}, {"measurement": "normalized growth", "setting": "S. cerevisiae deletion strains, locus YNL322C, strain KRE1, stronger effect = lower value", "value": 1.01}, {"measurement": "normalized growth", "setting": "S. cerevisiae deletion strains, locus YNR049C, strain mso1, stronger effect = lower value", "value": 1.01}, {"measurement": "normalized growth", "setting": "S. cerevisiae deletion strains, locus YNR052C, strain pop2, stronger effect = lower value", "value": 0.971}, {"measurement": "normalized growth", "setting": "S. cerevisiae deletion strains, locus YOL006C, strain TOP1, stronger effect = lower value", "value": 0.983}, {"measurement": "normalized growth", "setting": "S. cerevisiae deletion strains, locus YOL012C, strain htz1", "value": 0.994}, {"measurement": "normalized growth", "setting": "S. cerevisiae deletion strains, locus YOL147C, strain pex11, stronger effect = lower value", "value": 0.959}, {"measurement": "normalized growth", "setting": "S. cerevisiae deletion strains, locus YOR001W, strain rrp6, stronger effect = lower value", "value": 0.977}, {"measurement": "normalized growth", "setting": "S. cerevisiae deletion strains, locus YOR061W, strain CKA2, stronger effect = lower value", "value": 1}, {"measurement": "normalized growth", "setting": "S. cerevisiae deletion strains, locus YOR069W, strain VPS5, stronger effect = lower value", "value": 1.01}, {"measurement": "normalized growth", "setting": "S. cerevisiae deletion strains, locus YOR070C, strain gyp1, stronger effect = lower value", "value": 0.991}, {"measurement": "normalized growth", "setting": "S. cerevisiae deletion strains, locus YOR080W, strain dia2, stronger effect = lower value", "value": 1.03}, {"measurement": "normalized growth", "setting": "S. cerevisiae deletion strains, locus YOR083W, strain WHI5, stronger effect = lower value", "value": 0.937}, {"measurement": "normalized growth", "setting": "S. cerevisiae deletion strains, locus YOR106W, strain vam3, stronger effect = lower value", "value": 1}, {"measurement": "normalized growth", "setting": "S. cerevisiae deletion strains, locus YOR136W, strain idh2, stronger effect = lower value", "value": 0.981}, {"measurement": "normalized growth", "setting": "S. cerevisiae deletion strains, locus YOR144C, strain elg1, stronger effect = lower value", "value": 0.988}, {"measurement": "normalized growth", "setting": "S. cerevisiae deletion strains, locus YOR184W, strain ser1, stronger effect = lower value", "value": 0.934}, {"measurement": "normalized growth", "setting": "S. cerevisiae deletion strains, locus YOR231W, strain MKK1, stronger effect = lower value", "value": 0.984}, {"measurement": "normalized growth", "setting": "S. cerevisiae deletion strains, locus YOR265W, strain rbl2, stronger effect = lower value", "value": 0.995}, {"measurement": "normalized growth", "setting": "S. cerevisiae deletion strains, locus YOR270C, strain vph1, stronger effect = lower value", "value": "0.763 (active)"}, {"measurement": "normalized growth", "setting": "S. cerevisiae deletion strains, locus YOR290C, strain snf2, stronger effect = lower value", "value": 0.913}, {"measurement": "normalized growth", "setting": "S. cerevisiae deletion strains, locus YOR316C, strain cot1, stronger effect = lower value", "value": 0.968}, {"measurement": "normalized growth", "setting": "S. cerevisiae deletion strains, locus YPL051W, strain arl3, stronger effect = lower value", "value": 0.95}, {"measurement": "normalized growth", "setting": "S. cerevisiae deletion strains, locus YPL078C, strain atp4, stronger effect = lower value", "value": 0.925}, {"measurement": "normalized growth", "setting": "S. cerevisiae deletion strains, locus YPL106C, strain sse1, stronger effect = lower value", "value": 0.947}, {"measurement": "normalized growth", "setting": "S. cerevisiae deletion strains, locus YPL240C, strain hsp82, stronger effect = lower value", "value": 0.999}, {"measurement": "normalized growth", "setting": "S. cerevisiae deletion strains, locus YPL256C, strain CLN2, stronger effect = lower value", "value": 0.965}, {"measurement": "normalized growth", "setting": "S. cerevisiae deletion strains, locus YPR119W, strain clb2, stronger effect = lower value", "value": 0.968}, {"measurement": "normalized growth", "setting": "S. cerevisiae deletion strains, locus YPR141C, strain kar3, stronger effect = lower value", "value": 1.02}, {"measurement": "normalized growth", "setting": "S. cerevisiae deletion strains, locus YPR163C, strain tif3, stronger effect = lower value", "value": 0.977}, {"measurement": "normalized growth", "setting": "S. cerevisiae deletion strains, locus YPR167C, strain met16, stronger effect = lower value", "value": 0.985}, {"measurement": "normalized growth", "setting": "S. cerevisiae deletion strains, strain wtn01, stronger effect = lower value", "value": 0.953}, {"measurement": "normalized growth", "setting": "S. cerevisiae strains, strain wild type, stronger effect = lower value", "value": 1.01}]}]}
